Where “and” joins values, the source holds several entries; their conditions need not be identical. Equal values may be shown once. Records with an inconclusive call do not appear. A call without a number means that no potency is given here. Calls of active or inactive are those of the source. The call rests on the fitted dose curve; in most records, active means well fitted curve in the direction sought with a large enough effect; inconclusive means small, poorly fitted or top-dose-only effect, or another doubt; inactive means no such curve, though single readings can be large; an effect the other way counts as inactive or inconclusive.
Key:
[1] = qHTS for Activators of Parkin Expression: LOPAC Validation Assay (FLuc Reporter) (AID 720573; further: potency means the concentration at half of the fitted maximal effect)
Summary of the method: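 Neuronal cell line stably carrying FLuc/NLuc coincidence reporter under Parkin promoter; cells plated 24 h, then compounds added in 7-point dose response for 24 h at 37 C. FLuc luminescence read; normalized to DMSO and positive control (100%).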

[2] = target: T1, Hexokinase-4 (Homo sapiens) + Glucokinase regulatory protein (Homo sapiens) (UniProt P35557+Q14397); experiment: qHTS assay for inhibitors of recombinant human GCK-GKRP interaction: Diaphorase-coupled assay (AID 743205)
T1 sequence (P35557 whole entry, looked up): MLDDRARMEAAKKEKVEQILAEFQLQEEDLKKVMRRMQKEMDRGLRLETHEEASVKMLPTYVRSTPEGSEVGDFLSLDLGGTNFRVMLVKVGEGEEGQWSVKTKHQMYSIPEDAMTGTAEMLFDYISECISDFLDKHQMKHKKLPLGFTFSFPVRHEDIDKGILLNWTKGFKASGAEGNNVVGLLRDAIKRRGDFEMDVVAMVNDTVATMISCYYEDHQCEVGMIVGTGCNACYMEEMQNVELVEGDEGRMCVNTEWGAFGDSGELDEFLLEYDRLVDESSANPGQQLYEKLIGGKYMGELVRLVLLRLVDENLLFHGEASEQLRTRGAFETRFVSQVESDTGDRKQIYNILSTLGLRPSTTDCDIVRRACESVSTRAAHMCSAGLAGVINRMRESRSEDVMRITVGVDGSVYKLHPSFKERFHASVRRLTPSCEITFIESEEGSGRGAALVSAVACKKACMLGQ
T1 sequence (Q14397 whole entry, looked up): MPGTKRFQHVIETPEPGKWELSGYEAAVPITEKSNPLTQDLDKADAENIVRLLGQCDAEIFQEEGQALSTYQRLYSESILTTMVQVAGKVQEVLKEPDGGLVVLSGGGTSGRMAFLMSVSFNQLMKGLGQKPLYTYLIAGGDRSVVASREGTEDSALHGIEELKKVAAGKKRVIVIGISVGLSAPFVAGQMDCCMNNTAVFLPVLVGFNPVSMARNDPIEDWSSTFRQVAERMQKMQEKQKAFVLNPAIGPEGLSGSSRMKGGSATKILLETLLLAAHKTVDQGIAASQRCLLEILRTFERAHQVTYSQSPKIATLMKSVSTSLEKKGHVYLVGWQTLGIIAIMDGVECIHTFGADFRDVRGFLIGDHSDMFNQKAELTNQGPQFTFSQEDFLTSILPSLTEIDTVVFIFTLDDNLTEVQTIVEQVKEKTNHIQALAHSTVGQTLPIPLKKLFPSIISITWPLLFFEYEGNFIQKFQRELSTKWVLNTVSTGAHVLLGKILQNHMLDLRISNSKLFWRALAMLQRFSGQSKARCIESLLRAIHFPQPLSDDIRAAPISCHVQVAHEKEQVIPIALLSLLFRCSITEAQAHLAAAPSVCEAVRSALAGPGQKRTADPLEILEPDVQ
Summary of the method: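 GST-GCK (10 nM) with FLAG-GKRP (10 nM), 5 mM glucose and 0.4 mM ATP in pH 7.6 Hepes; compounds preincubated 20 min with substrate. G6PDH/diaphorase coupling converts resazurin to resorufin, read kinetically (ex 525/em 590 nm) for 30 min.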

[3] = target: T1, Hexokinase-4 (Homo sapiens) + Glucokinase regulatory protein (Homo sapiens); experiment: qHTS assay for inhibitors of recombinant human GCK-GKRP interaction: ADP-Glo assay (AID 743206)
Summary of the method: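 Pin-transferred compounds meet a 15 nM GST-GCK/15 nM FLAG-GKRP/2 uM S6P mix (dispense concentrations). ATP is then added to 0.4 mM final with 5 mM glucose, and the reaction runs 60 min at room temperature. ADP is quantified luminescently.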

[4] = target: T1, Hexokinase-4 (Homo sapiens) + Glucokinase regulatory protein (Homo sapiens); experiment: qHTS assay for inhibitors of recombinant human GCK-GKRP interaction: HTRF assay (AID 743207)
Summary of the method: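 GST-GCK and FLAG-GKRP (5 nM each) were combined with 2 uM S6P in pH 7.1 Hepes/MgCl2/KCl/DTT buffer, then compound and anti-FLAG XL665/anti-GST K antibodies were added. After 60 min at room temperature, HTRF 665/615 nm emission was read.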

[5] = qHTS Assay for Identifying Gametocytocidal Compounds (AID 743244); further: potency means the concentration at half of the fitted maximal effect;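 on max response: actives lower the fluorescent signal which means gametocytes are killed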; settings: P. falciparum 3D7 stage III-V gametocytes, alamarBlue, 72 h; max response: active compounds read low
Summary of the method: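 Compounds are pinned into medium, gametocytes (stage III–V, 3D7, 20,000 cells/well) added, and plates held 72 h at 37 °C in 5% CO2. AlamarBlue follows for 24 h before fluorescence reading.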

## Brc1c(Br)c(Br)c2n[nH]nc2c1Br
[1]
  Potency: inactive
[2]
  outcome: inactive
[3]
  Potency: inactive
[4]
  Potency: inactive

## O=c1[nH]c2cc(C(F)(F)F)ccc2n1-c1cc(C(F)(F)F)ccc1O
[1]
  Potency: inactive
[2]
  outcome: inactive
[3]
  Potency: inactive
[4]
  Potency: inactive

## C[N+](C)(C)CCOP(=O)(O)OP(=O)([O-])OC[C@H]1O[C@@H](n2ccc(N)nc2=O)[C@H](O)[C@@H]1O
[1]
  Potency: inactive
[2]
  outcome: inactive
[3]
  Potency: inactive
[4]
  Potency: inactive
[5]
  max response: 1.57% (inactive) and 1.8% (inactive) and 27.7% (inactive)

## Cc1ccc(C(=O)O[C@H](C(=O)O)[C@@H](OC(=O)c2ccc(C)cc2)C(=O)O)cc1 (tested in a mixture with another compound)
[1]
  Potency: inactive
[2]
  outcome: inactive
[3]
  Potency: inactive
[4]
  Potency: inactive
[5]
  max response: -5.55% (inactive)

## O=C1O/C(=C/Br)CCC1c1cccc2ccccc12 (stereo unspecified)
[1]
  Potency: inactive
[2]
  outcome: inactive
[3]
  Potency: inactive
[4]
  Potency: inactive
[5]
  max response: 7.23% (inactive)

## CCCCN1CCC(n2c(=O)[nH]c3ccccc32)CC1
[1]
  Potency: inactive
[2]
  outcome: inactive
[3]
  Potency: inactive
[4]
  Potency: inactive
[5]
  max response: 5.22% (inactive)

## O=S(=O)(c1cccc2c(I)cccc12)N1CCCNCC1
[1]
  Potency: inactive
[2]
  outcome: inactive
[3]
  Potency: inactive
[4]
  Potency: inactive

## Ic1ccc(N2CCN(Cc3c[nH]c4ncccc34)CC2)cc1
[1]
  Potency: inactive
[2]
  outcome: inactive
[3]
  Potency: inactive
[4]
  Potency: inactive

## N#C/C(=C\c1ccc(O)c(O)c1)C(=O)c1ccc(O)c(O)c1
[1]
  Potency: inactive
[2]
  outcome: inactive
[3]
  Potency: inactive
[4]
  Potency: inactive
[5]
  max response: 10.5% (inactive)

## COc1cc(C(O)CO)ccc1OS(=O)(=O)O (stereo unspecified)
[1]
  Potency: inactive
[2]
  outcome: inactive
[3]
  Potency: inactive
[4]
  Potency: inactive
[5]
  max response: 2.33% (inactive)

## O=C(O)[C@@H]1C[C@H](C(=O)O)N1
[1]
  Potency: inactive
[2]
  outcome: inactive
[3]
  Potency: inactive
[4]
  Potency: inactive
[5]
  max response: -2.93% (inactive)

## CC(C)(C=O)Cc1cc(C(C)(C)C)c(O)c(C(C)(C)C)c1
[1]
  Potency: inactive
[2]
  outcome: inactive
[3]
  Potency: inactive
[4]
  Potency: inactive
[5]
  max response: 8.22% (inactive)

## N=C(N)SCCc1ccc(CCSC(=N)N)cc1
[1]
  Potency: inactive
[2]
  outcome: inactive
[3]
  Potency: inactive
[4]
  Potency: inactive
[5]
  max response: 24% (inactive)

## NC(=O)C1=CN(C2OC(COP(=O)(O)OP(=O)(O)OC[C@H]3O[C@@H](n4cnc5c(N)ncnc54)[C@H](OP(=O)(O)O)[C@@H]3O)C(O)C2O)C=CC1 (stereo partly specified)
[1]
  Potency: inactive
[2]
  outcome: inactive
[3]
  Potency: inactive
[4]
  Potency: inactive
[5]
  max response: -6.13% (inactive)

## NCCNC(=O)c1ncsc1-c1cccc(F)c1
[1]
  Potency: inactive
[2]
  outcome: inactive
[3]
  Potency: inactive
[4]
  Potency: inactive
[5]
  max response: 3.56% (inactive)

## CO/S(=N\S(=O)(=O)c1ccc(Cl)cc1)c1ccc([N+](=O)[O-])cc1 (stereo unspecified)
[1]
  Potency: inactive
[2]
  outcome: inactive
[3]
  Potency: inactive
[4]
  Potency: inactive
[5]
  max response: 19.6% (inactive)

## Cn1cc(C2=C(c3ccc(Cl)cc3Cl)C(=O)NC2=O)c2ccccc21
[1]
  Potency: inactive
[2]
  outcome: inactive
[3]
  Potency: inactive
[4]
  Potency: inactive
[5]
  max response: 6.65% (inactive)

## COc1cc2c(CCNC(C)=O)c[nH]c2cc1Cl
[1]
  Potency: inactive
[2]
  outcome: inactive
[3]
  Potency: inactive
[4]
  Potency: inactive
[5]
  max response: 6.49% (inactive)

## NO
[1]
  Potency: inactive
[2]
  outcome: inactive
[3]
  Potency: inactive
[4]
  Potency: inactive
[5]
  max response: -10.7% (inactive)

## Cc1cc(NC(=O)Nc2ccc3c(ccn3C)c2)sn1
[1]
  Potency: 5.8 µM (active)
[2]
  outcome: inactive
[3]
  Potency: inactive
[4]
  Potency: inactive
[5]
  max response: 24.1% (inactive)

## CCCCCC(O)c1cccc(OCc2ccc3ccccc3n2)c1 (stereo unspecified)
[1]
  Potency: inactive
[2]
  outcome: inactive
[3]
  Potency: inactive
[4]
  Potency: inactive
[5]
  max response: 5.39% (inactive)

## COc1cccc(C(=O)NCCN2CCN(c3ccc(Cl)cc3)CC2)c1
[1]
  Potency: inactive
[2]
  outcome: inactive
[3]
  Potency: inactive
[4]
  Potency: inactive
[5]
  max response: 13.6% (inactive)

## CCCCCCCCCCCCCCCCCCNC(=O)OCC(COP(=O)([O-])OCC[n+]1ccsc1)OC (stereo unspecified)
[1]
  Potency: inactive
[2]
  outcome: inactive
[3]
  Potency: inactive
[4]
  Potency: inactive
[5]
  max response: 12.3% (inactive)

## CCN(CC)c1ncnc2c1ncn2[C@@H]1O[C@H](COP(=O)(O)OP(=O)(O)C(Br)(Br)P(=O)(O)O)[C@@H](O)[C@H]1O
[1]
  Potency: inactive
[2]
  outcome: inactive
[3]
  Potency: inactive
[4]
  Potency: inactive
[5]
  max response: -1.02% (inactive)

## NCCSSCCN
[1]
  Potency: inactive
[2]
  outcome: inactive
[3]
  Potency: inactive
[4]
  Potency: inactive
[5]
  max response: 3.62% (inactive)

## COc1ccccc1CNCCCCCCNCCCCCCCCNCCCCCCNCc1ccccc1OC
[1]
  Potency: inactive
[2]
  outcome: inactive
[3]
  Potency: inactive
[4]
  Potency: inactive
[5]
  Potency: 1 µM (active)

## N[C@@H](CC(=O)O)C(=O)O
[1]
  Potency: inactive
[2]
  outcome: inactive
[3]
  Potency: inactive
[4]
  Potency: inactive
[5]
  max response: 20.5% (inactive)

## NCCCCC(=O)O
[1]
  Potency: inactive
[2]
  outcome: inactive
[3]
  Potency: inactive
[4]
  Potency: inactive
[5]
  max response: 12.2% (inactive)

— PubChem BioAssay (NCATS)
